Consider 29 compounds from PubChem BioAssay (Tox21).

Values joined by “and” are separate entries in the source; they are usually repeats but may differ in a detail not shown here. Identical values can stand only once. Active and inactive are the calls of the source. Entries that show only a call come without a potency. The call rests on the fitted dose curve; in most records, active means well fitted curve in the direction sought with a large enough effect in the repeat runs; inconclusive means weak or mixed curves; inactive means flat fitted curve, though single readings scatter.

One experiment can be described thus: qHTS assay to test for compound auto fluorescence at 590 nm (red) in HepG2 cells (AID 720674). Further: potency means the concentration at half of the fitted maximal effect. Particulars: HepG2 autofluorescence, red 540/590 nm, 1 h; series mostly up to 91.3 µM. In a few lines:
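Fluorescence at 590 nm emission following 540 nm excitation was recorded from HepG2 wells one hour after compound transfer, with DMSO-only wells as vehicle and Rose Bengal sodium equivalency as the scale.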
For orientation: Quantitative high-throughput screening tests each substance at several concentrations.
Turning to `O=C1NC(=O)C(c2ccccc2)(c2ccccc2)N1`, the Potency entry was “inactive”.
Same read-out and setting: for `O=c1[nH]cnc2c1ncn2[C@H]1CC[C@@H](CO)O1` the value was “inactive”; for `C=C(C)C(=O)OCC(C)O` (configuration not stated), “inactive”; for `CC(C)c1c(C(=O)Nc2ccccc2)c(-c2ccccc2)c(-c2ccc(F)cc2)n1CC[C@@H](O)C[C@@H](O)CC(=O)O`, “inactive”.
For the compound `O=C(Nc1ncc([N+](=O)[O-])s1)c1cccs1`, the Potency entry is “inactive”.
Turning to `CN1[C@@H]2CC(OC(=O)[C@H](CO)c3ccccc3)C[C@H]1[C@@H]1O[C@@H]12` (some centres not stated), the Potency entry is “inactive”.
On to `C/C=C/C=C/C(=O)O`, for which the Potency result is “inactive”.
Take `C1=CC2C3C=CC(C3)C2C1` (configuration not stated): the Potency entry was “inactive”.
Still for that read-out and setting: for `CCCC[P+](CCCC)(CCCC)CCCC` the value was “inactive”; for `CN1CCC[C@H]1c1cccnc1`, “inactive”; for `C1CCC(C(CC2CCCCN2)C2CCCCC2)CC1` (configuration not stated), “inactive”.
In the case of `O=S1(=O)OC(c2ccc(O)cc2)(c2ccc(O)cc2)c2ccccc21`, the Potency result was “inactive”.
With `Cc1ccc(S(=O)(=O)O)cc1`, the Potency result was “inactive”.
In the case of `CC/C(=C(\c1ccccc1)c1ccc(OCCN(C)C)cc1)c1ccccc1`, the Potency entry was “inactive”.
With `CCCCCCc1ccc(O)cc1O`, the Potency entry was “inactive”.
As to `O=C1NS(=O)(=O)c2ccccc21`, the Potency entry is “inactive”.
Consider `COc1ccc2cc(S(=O)(=O)N[C@H](CC(=O)N[C@H](Cc3ccc(CN4[C@H](C)CCC[C@@H]4C)cc3)C(=O)N(C)C(C)C)c3ccc4c(c3)OCO4)ccc2c1`, for which the Potency result was “inactive”.
The same measure, in the same setting: for `C=C1CC[C@H](O)C/C1=C\C=C1/CCC[C@]2(C)[C@@H]([C@H](C)CCCC(C)C)CC[C@@H]12` the value was “inactive”.
The same measure, in the same setting: then `F[B-](F)(F)F`, with “inactive”.
Turning to `CC(=O)CC(c1ccccc1)c1c(O)c2ccccc2oc1=O` (configuration not stated), the Potency entry was “inactive”.
`O=CC(=O)c1ccccc1`: the Potency result is “inactive”.
Still for that read-out and setting: then `CN[C@H]1CC[C@@H](c2ccc(Cl)c(Cl)c2)c2ccccc21`, with “inactive”.
Same read-out and setting: then `CCN(CC)C(=O)c1cccc(C)c1`, with “inactive”.
On the same count and under the same terms, then `CCCCC(CC)C(=O)O` (configuration not stated), with “inactive”.
Take `CC(C)NCC(O)c1ccc(O)c(O)c1` (configuration not stated): the Potency result was “inactive”.
For `O=C1OC2(c3ccccc31)c1cc(Br)c(O)c(Br)c1Oc1c2cc(Br)c(O)c1Br`, the Potency was 3.16 µM (active) and 2.51 µM (active).
For the compound `CC(=O)CCC(=O)O`, the Potency entry is “inactive”.
Still for that read-out and setting: for `COc1ccc(CN(CCN(C)C)c2ccccn2)cc1` the value was “inactive”; for `CCN(Cc1c(F)cccc1Cl)c1c([N+](=O)[O-])cc(C(F)(F)F)cc1[N+](=O)[O-]`, “inactive”.

A short description of the next experiment: qHTS assay to test for compound auto fluorescence at 535 nm (green) in HepG2 cells (AID 720675). Further: potency means the concentration at half of the fitted maximal effect. The conditions noted are these: green autofluorescence 485/535 nm, 1 h; series mostly up to 91.3 µM.
With `O=C1NC(=O)C(c2ccccc2)(c2ccccc2)N1`, the Potency result is “inactive”.
Still for that read-out and setting: then `O=c1[nH]cnc2c1ncn2[C@H]1CC[C@@H](CO)O1`, with “inactive”; and `C=C(C)C(=O)OCC(C)O` (configuration not stated), with “inactive”; and `CC(C)c1c(C(=O)Nc2ccccc2)c(-c2ccccc2)c(-c2ccc(F)cc2)n1CC[C@@H](O)C[C@@H](O)CC(=O)O`, with “inactive”.
Same read-out and setting: for `O=C(Nc1ncc([N+](=O)[O-])s1)c1cccs1` the value was “inactive”; for `CN1[C@@H]2CC(OC(=O)[C@H](CO)c3ccccc3)C[C@H]1[C@@H]1O[C@@H]12` (some centres not stated), “inactive”; for `C/C=C/C=C/C(=O)O`, “inactive”.
Consider `C1=CC2C3C=CC(C3)C2C1` (configuration not stated), for which the Potency result was “inactive”.
On to `CCCC[P+](CCCC)(CCCC)CCCC`, for which the Potency result is “inactive”.
Same read-out and setting: for `CN1CCC[C@H]1c1cccnc1` the value was “inactive”; for `C1CCC(C(CC2CCCCN2)C2CCCCC2)CC1` (configuration not stated), “inactive”; for `O=S1(=O)OC(c2ccc(O)cc2)(c2ccc(O)cc2)c2ccccc21`, “inactive”.
As to `Cc1ccc(S(=O)(=O)O)cc1`, the Potency result is “inactive”.
Same read-out and setting: for `CC/C(=C(\c1ccccc1)c1ccc(OCCN(C)C)cc1)c1ccccc1` the value was “inactive”; for `CCCCCCc1ccc(O)cc1O`, “inactive”.
On the same count and under the same terms, then `O=C1NS(=O)(=O)c2ccccc21`, with “inactive”.
Still for that read-out and setting: then `COc1ccc2cc(S(=O)(=O)N[C@H](CC(=O)N[C@H](Cc3ccc(CN4[C@H](C)CCC[C@@H]4C)cc3)C(=O)N(C)C(C)C)c3ccc4c(c3)OCO4)ccc2c1`, with “inactive”; and `C=C1CC[C@H](O)C/C1=C\C=C1/CCC[C@]2(C)[C@@H]([C@H](C)CCCC(C)C)CC[C@@H]12`, with “inactive”; and `F[B-](F)(F)F`, with “inactive”.
Regarding `CC(=O)CC(c1ccccc1)c1c(O)c2ccccc2oc1=O` (configuration not stated), the Potency result is “inactive”.
On to `O=CC(=O)c1ccccc1`, for which the Potency result was “inactive”.
On the same count and under the same terms, for `CN[C@H]1CC[C@@H](c2ccc(Cl)c(Cl)c2)c2ccccc21` the value was “inactive”; for `CCN(CC)C(=O)c1cccc(C)c1`, “inactive”; for `CCCCC(CC)C(=O)O` (configuration not stated), “inactive”.
The same measure, in the same setting: for `CC(C)NCC(O)c1ccc(O)c(O)c1` (configuration not stated) the value was “inactive”; for `O=C1OC2(c3ccccc31)c1cc(Br)c(O)c(Br)c1Oc1c2cc(Br)c(O)c1Br`, 12.6 µM (active) and 4.47 µM (active) and 17.8 µM (active); for `CC(=O)CCC(=O)O`, “inactive”.
Still for that read-out and setting: then `COc1ccc(CN(CCN(C)C)c2ccccn2)cc1`, with “inactive”.
As to `CCN(Cc1c(F)cccc1Cl)c1c([N+](=O)[O-])cc(C(F)(F)F)cc1[N+](=O)[O-]`, the Potency result is “inactive”.

A further experiment in a line: qHTS assay to test for compound auto fluorescence at 460 nm (blue) in HEK293 cells (AID 720678). Particulars: blue autofluorescence 405/460 nm; series mostly up to 91.3 µM. In outline:
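HEK293 cells (2,000/well, medium with 10% dialyzed FBS) attached 4-5 hr, then exposed to compound overnight at 37C, 5% CO2. Blue fluorescence read at 405/460 nm, with triamterene as reference fluorophore.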
Consider `O=C1NC(=O)C(c2ccccc2)(c2ccccc2)N1`, for which the Potency entry is “inactive”.
The same measure, in the same setting: then `O=c1[nH]cnc2c1ncn2[C@H]1CC[C@@H](CO)O1`, with “inactive”; and `C=C(C)C(=O)OCC(C)O` (configuration not stated), with “inactive”.
The same measure, in the same setting: for `CC(C)c1c(C(=O)Nc2ccccc2)c(-c2ccccc2)c(-c2ccc(F)cc2)n1CC[C@@H](O)C[C@@H](O)CC(=O)O` the value was “inactive”; for `O=C(Nc1ncc([N+](=O)[O-])s1)c1cccs1`, “inactive”; for `CN1[C@@H]2CC(OC(=O)[C@H](CO)c3ccccc3)C[C@H]1[C@@H]1O[C@@H]12` (some centres not stated), “inactive”.
Same read-out and setting: for `C/C=C/C=C/C(=O)O` the value was “inactive”; for `C1=CC2C3C=CC(C3)C2C1` (configuration not stated), “inactive”.
Consider `CCCC[P+](CCCC)(CCCC)CCCC`, for which the Potency result was “inactive”.
The same measure, in the same setting: for `CN1CCC[C@H]1c1cccnc1` the value was “inactive”.
Same read-out and setting: then `C1CCC(C(CC2CCCCN2)C2CCCCC2)CC1` (configuration not stated), with “inactive”; and `O=S1(=O)OC(c2ccc(O)cc2)(c2ccc(O)cc2)c2ccccc21`, with “inactive”; and `Cc1ccc(S(=O)(=O)O)cc1`, with “inactive”.
Still for that read-out and setting: then `CC/C(=C(\c1ccccc1)c1ccc(OCCN(C)C)cc1)c1ccccc1`, with “inactive”.
Turning to `CCCCCCc1ccc(O)cc1O`, the Potency entry was “inactive”.
The same measure, in the same setting: then `O=C1NS(=O)(=O)c2ccccc21`, with “inactive”; and `COc1ccc2cc(S(=O)(=O)N[C@H](CC(=O)N[C@H](Cc3ccc(CN4[C@H](C)CCC[C@@H]4C)cc3)C(=O)N(C)C(C)C)c3ccc4c(c3)OCO4)ccc2c1`, with “inactive”.
The same measure, in the same setting: then `C=C1CC[C@H](O)C/C1=C\C=C1/CCC[C@]2(C)[C@@H]([C@H](C)CCCC(C)C)CC[C@@H]12`, with “inactive”; and `F[B-](F)(F)F`, with “inactive”; and `CC(=O)CC(c1ccccc1)c1c(O)c2ccccc2oc1=O` (configuration not stated), with “inactive”.
On the same count and under the same terms, then `O=CC(=O)c1ccccc1`, with “inactive”; and `CN[C@H]1CC[C@@H](c2ccc(Cl)c(Cl)c2)c2ccccc21`, with “inactive”.
Consider `CCN(CC)C(=O)c1cccc(C)c1`, for which the Potency entry is “inactive”.
Regarding `CCCCC(CC)C(=O)O` (configuration not stated), the Potency entry was “inactive”.
Same read-out and setting: for `CC(C)NCC(O)c1ccc(O)c(O)c1` (configuration not stated) the value was “inactive”; for `O=C1OC2(c3ccccc31)c1cc(Br)c(O)c(Br)c1Oc1c2cc(Br)c(O)c1Br`, “inactive”.
Still for that read-out and setting: for `CC(=O)CCC(=O)O` the value was “inactive”; for `COc1ccc(CN(CCN(C)C)c2ccccn2)cc1`, “inactive”.
On the same count and under the same terms, then `CCN(Cc1c(F)cccc1Cl)c1c([N+](=O)[O-])cc(C(F)(F)F)cc1[N+](=O)[O-]`, with “inactive”.
